Reference: PubChem BioAssay (NCATS)
Values without a mark were called inactive. Records with an inconclusive call do not appear. Calls of active or inactive are those of the source. Unless noted, the call rests on the fitted dose curve; in most records, active means well fitted curve in either direction with a large enough effect (not every such curve was filed as active); inconclusive means small, poorly fitted or top-dose-only effect, or another doubt; inactive means flat fitted curve, though single readings scatter.

Tests used:
[1] = target: Lysosomal acid glucosylceramidase (Homo sapiens) (UniProt P04062); experiment: Glucocerebrosidase-p2 (AID 348; in the data active means potency below about 10 µM; further: potency means the concentration at half of the fitted maximal effect); settings: purified GBA, blue fluorogenic substrate, 40 min
Sequence of Lysosomal acid glucosylceramidase (Homo sapiens) (P04062 whole entry, looked up): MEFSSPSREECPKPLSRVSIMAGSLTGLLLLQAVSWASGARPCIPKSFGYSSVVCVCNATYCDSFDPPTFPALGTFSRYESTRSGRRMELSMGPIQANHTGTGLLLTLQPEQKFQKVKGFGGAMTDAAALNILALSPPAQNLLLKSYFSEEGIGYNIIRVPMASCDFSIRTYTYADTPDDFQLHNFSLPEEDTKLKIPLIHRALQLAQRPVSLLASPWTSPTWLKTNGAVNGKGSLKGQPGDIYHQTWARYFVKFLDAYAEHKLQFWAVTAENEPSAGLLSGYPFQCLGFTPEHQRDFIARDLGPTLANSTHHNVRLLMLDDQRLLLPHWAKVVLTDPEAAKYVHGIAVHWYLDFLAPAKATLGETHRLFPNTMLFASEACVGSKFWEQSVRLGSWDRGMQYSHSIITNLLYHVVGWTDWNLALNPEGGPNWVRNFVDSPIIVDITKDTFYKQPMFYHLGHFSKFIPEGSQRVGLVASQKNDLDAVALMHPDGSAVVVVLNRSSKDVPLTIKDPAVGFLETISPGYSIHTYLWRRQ
Procedure, shortened: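 Compounds titrated from 0.6 nM upwards against 0.2 nM enzyme in pH 5.9 citric acid/KH2PO4, taurocholate, tween-20; blue fluorogenic substrate 80 uM, 40 min room temperature, stopped and read Ex 365/Em 440 for AC50.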

[2] = AP1 Signaling Pathway (AID 357); settings: ME-180 AP-1-bla reporter, EGF-induced, beta-lactamase ratio, 5 h; at 7.69 µM (top of the series) unless noted;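 further: ME-180 reporter cells stimulated with EGF at its EC50 level; on the % scale 0 is the no-effect control and ±100 the full control effect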
Procedure, shortened: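 Cells are seeded overnight, exposed to compound titrations and an EC50 level of EGF for 5 hours at 37 °C, then loaded with CCF4 dye for 2.5 hours. Beta-lactamase activity under the AP-1 element is read as a blue/green ratio.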

[3] = target: Cytochrome P450 1A2 (Homo sapiens) (UniProt P05177); experiment: p450-cyp1a2 (AID 410; calls by dose curve; further: potency means the concentration at half of the fitted maximal effect;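 on activity change, negative = inhibition: -100% = full effect of reference inhibitor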); settings: recombinant CYP1A2, luciferin-ME demethylation, luminescence; series mostly up to 11.4 µM
Sequence of Cytochrome P450 1A2 (Homo sapiens) (P05177 whole entry, looked up): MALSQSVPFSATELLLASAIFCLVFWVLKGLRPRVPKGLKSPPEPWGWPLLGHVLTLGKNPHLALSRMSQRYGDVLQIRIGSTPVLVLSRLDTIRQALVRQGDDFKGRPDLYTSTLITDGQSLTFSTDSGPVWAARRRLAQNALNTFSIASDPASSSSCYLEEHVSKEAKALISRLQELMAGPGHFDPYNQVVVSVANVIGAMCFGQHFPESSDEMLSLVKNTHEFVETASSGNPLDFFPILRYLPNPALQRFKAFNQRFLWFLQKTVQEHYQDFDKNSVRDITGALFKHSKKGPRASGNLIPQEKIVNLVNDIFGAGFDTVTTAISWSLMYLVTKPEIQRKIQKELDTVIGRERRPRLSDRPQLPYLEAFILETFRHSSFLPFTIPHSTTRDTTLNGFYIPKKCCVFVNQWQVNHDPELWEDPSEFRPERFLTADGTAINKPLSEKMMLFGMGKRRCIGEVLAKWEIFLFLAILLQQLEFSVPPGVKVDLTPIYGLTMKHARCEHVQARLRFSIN
Procedure, shortened: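 Human CYP1A2 (20nM) demethylated Luciferin-ME at its Km (100uM) in 100mM KPO4. After 10 min compound preincubation, NADPH regeneration ran the reaction 60 min at room temperature. Luciferin was read by luminescence, normalized to 57 uM furafylline.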

[4] = Stat Signaling Pathway (AID 446); settings: ME-180 SIE beta-lactamase reporter, IL-6 stimulated, 5 h; at 7.69 µM (top of the series) unless noted;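 further: ME-180 cervical cancer cells given 40 pM IL-6 alongside compound; SIE-controlled beta-lactamase reporter measured as 460/530 nm FRET emission ratio; on the % scale 0 is the no-effect control and ±100 the full control effect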
Procedure, shortened: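 Screening format detects activators and inhibitors alike: ME-180 SIE-bla cells stimulated at 40 pM IL-6 for 5 hrs with compound, then dual-emission beta-lactamase read at 405 nm excitation.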

[5] = target: Glucocorticoid receptor (Homo sapiens) (UniProt P04150); experiment: GR-GFP Redistribution (AID 450;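 active means compounds whose dose series gives a full or clear partial fitted curve of increased nuclear translocation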; further: potency means the concentration at half of the fitted maximal effect); settings: U2OS GR-GFP nuclear translocation, laser cytometry, 2 h
Sequence of Glucocorticoid receptor (Homo sapiens) (P04150 whole entry, looked up, the tested form may be a part): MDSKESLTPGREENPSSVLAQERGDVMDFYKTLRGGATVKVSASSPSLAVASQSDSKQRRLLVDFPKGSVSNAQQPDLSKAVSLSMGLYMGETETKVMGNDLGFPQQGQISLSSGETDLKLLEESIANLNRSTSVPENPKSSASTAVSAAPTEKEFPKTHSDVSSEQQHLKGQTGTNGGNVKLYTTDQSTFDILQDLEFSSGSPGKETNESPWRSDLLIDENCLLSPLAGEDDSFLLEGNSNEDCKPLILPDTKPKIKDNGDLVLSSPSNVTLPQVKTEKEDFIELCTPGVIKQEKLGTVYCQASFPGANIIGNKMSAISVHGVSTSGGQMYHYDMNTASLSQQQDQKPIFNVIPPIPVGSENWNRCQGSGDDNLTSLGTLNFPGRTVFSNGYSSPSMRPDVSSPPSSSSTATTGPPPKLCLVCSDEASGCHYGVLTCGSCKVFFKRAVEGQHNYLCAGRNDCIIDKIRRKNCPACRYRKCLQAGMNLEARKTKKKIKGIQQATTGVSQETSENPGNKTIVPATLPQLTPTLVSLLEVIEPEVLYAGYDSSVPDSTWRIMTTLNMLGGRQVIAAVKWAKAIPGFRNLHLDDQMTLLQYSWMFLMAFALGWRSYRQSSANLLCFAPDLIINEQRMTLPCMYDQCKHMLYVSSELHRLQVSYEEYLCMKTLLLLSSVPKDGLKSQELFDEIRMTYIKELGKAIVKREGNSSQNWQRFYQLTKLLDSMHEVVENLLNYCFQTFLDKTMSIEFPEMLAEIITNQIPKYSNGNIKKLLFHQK

[6] = target: Glucocorticoid receptor (Homo sapiens) (UniProt P04150); experiment: GR-EFC Redistribution (AID 451; calls by dose curve; further: potency means the concentration at half of the fitted maximal effect); settings: CHO-K1 GR-EFC translocation, beta-gal luminescence, 2 h
Procedure, shortened: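 CHO-K1 cells expressing nuclear EA and GR-ED fragments of b-gal; compounds titrated up to 46 uM final, 2 h at 37 C. GR nuclear translocation read as complemented b-gal luminescence after 1 h RT detection.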

[7] = target: 3',5'-cyclic-AMP phosphodiesterase 4B (Homo sapiens) (UniProt Q07343); experiment: qHTS Assay for Inhibitors of PDE-IV (AID 607; active means well fitted activation curve with a large enough effect in the main read-out, with a control signal flat, not every such curve was filed as active; further: % of control where 0% means no effect); settings: HEK293 ACTOne CNG channel cells, membrane potential fluorescence; series mostly up to 22.9 µM
Sequence of 3',5'-cyclic-AMP phosphodiesterase 4B (Homo sapiens) (Q07343 whole entry, looked up): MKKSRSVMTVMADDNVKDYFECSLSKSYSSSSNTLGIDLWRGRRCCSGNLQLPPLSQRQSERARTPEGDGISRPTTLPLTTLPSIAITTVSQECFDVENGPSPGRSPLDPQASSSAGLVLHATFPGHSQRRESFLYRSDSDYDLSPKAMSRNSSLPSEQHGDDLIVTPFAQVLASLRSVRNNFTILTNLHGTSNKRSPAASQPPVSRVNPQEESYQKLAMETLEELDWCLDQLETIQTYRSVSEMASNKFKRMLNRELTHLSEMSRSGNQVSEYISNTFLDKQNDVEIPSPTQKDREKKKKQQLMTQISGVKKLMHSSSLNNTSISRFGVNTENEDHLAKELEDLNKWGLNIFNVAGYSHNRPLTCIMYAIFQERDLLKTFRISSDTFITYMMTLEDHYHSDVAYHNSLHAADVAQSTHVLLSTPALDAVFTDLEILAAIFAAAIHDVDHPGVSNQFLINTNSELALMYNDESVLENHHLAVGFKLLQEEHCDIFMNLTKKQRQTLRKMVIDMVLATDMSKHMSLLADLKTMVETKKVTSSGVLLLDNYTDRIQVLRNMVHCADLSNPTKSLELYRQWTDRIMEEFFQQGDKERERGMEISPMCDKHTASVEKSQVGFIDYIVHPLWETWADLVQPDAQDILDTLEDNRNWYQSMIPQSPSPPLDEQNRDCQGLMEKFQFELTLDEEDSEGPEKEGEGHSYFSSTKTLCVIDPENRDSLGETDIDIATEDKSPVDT
Procedure, shortened: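 The readout is membrane depolarisation from a cAMP-sensing CNG channel, detected with a potential dye at ex 535/em 590. Cells were HEK293-derived (endogenous PDE-IV) at 1000 cells/well, titrated up to 22.9 uM final.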

[8] = target: Cytochrome P450 3A4 (Homo sapiens) (UniProt P08684); experiment: qHTS Assay for Inhibitors and Substrates of Cytochrome P450 3A4 (AID 884; active means well fitted inhibition curve with a large enough effect; further: potency means the concentration at half of the fitted maximal effect; nearly all actives have a fitted effect of over 50% in size); settings: recombinant CYP3A4, Luciferin-PPXE luminescence; series mostly up to 57.1 µM
Sequence of Cytochrome P450 3A4 (Homo sapiens) (P08684 whole entry, looked up): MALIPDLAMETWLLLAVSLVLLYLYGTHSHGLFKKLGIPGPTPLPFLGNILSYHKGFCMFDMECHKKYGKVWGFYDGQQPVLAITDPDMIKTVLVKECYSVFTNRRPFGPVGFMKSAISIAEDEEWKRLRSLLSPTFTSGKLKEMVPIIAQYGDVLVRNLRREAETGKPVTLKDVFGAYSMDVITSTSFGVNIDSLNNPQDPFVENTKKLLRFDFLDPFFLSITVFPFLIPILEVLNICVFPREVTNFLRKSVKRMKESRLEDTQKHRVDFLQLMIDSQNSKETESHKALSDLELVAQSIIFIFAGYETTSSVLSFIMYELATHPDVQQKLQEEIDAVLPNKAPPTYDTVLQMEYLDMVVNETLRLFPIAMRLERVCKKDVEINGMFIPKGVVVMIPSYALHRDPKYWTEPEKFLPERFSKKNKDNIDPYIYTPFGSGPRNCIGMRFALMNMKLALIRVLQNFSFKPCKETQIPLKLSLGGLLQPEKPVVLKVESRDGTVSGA
Procedure, shortened: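 20 nM human CYP3A4 with 25 uM Luciferin-PPXE (at KM) in 200 mM KPO4, preincubated 10 min with compound; NADPH regeneration started a 60 min RT reaction. Luciferin detected by luminescence, normalized to 57 uM ketoconazole as full inhibition.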

[9] = target: Cytochrome P450 2C19 (Homo sapiens) (UniProt P33261); experiment: qHTS Assay for Inhibitors and Substrates of Cytochrome P450 2C19 (AID 899; active means well fitted inhibition curve with a large enough effect; further: nearly all actives have a fitted effect of over 60% in size; further: potency means the concentration at half of the fitted maximal effect); settings: recombinant CYP2C19, luciferin-H EGE luminescence; series mostly up to 11.4 µM
Sequence of Cytochrome P450 2C19 (Homo sapiens) (P33261 whole entry, looked up): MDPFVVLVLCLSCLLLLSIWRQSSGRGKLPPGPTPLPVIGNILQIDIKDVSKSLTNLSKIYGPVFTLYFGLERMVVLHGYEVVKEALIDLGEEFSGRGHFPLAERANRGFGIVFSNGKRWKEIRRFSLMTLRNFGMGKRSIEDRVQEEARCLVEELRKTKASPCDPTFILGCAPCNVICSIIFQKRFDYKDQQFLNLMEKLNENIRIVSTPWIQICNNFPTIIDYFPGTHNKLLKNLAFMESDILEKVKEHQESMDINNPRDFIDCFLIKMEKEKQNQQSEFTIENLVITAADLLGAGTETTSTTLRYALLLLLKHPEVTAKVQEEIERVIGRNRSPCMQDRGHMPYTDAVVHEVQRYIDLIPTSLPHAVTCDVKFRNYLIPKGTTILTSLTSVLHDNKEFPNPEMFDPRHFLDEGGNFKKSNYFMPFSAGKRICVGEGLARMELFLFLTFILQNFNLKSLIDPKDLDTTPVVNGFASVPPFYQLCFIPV
Procedure, shortened: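 Luminescent read-out of luciferin formed from Luciferin-H EGE (10uM, equal to KM). Enzyme 5nM in 50mM KPO4; compound added, 10 min at 37C, then NADPH regenerating system for 60 min at 37C. Full inhibition defined by 57uM ketoconazole.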

[10] = NFAT Signaling Pathway (AID 444); settings: Jurkat NFAT-bla M1, carbachol, beta-lactamase ratio, 5 h; at 7.69 µM (top of the series) unless noted;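 further: carbachol stimulus at about its EC50 of 1 µM final; on the % scale 0 is the no-effect control and ±100 the full control effect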
Procedure, shortened: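 Jurkat cells with NFAT-driven β-lactamase reporter and co-expressed M1 receptor, stimulated with carbachol (final 1 uM, ~EC50), compound titration, 5 h at 37 °C. CCF4 loaded 1 h at RT; 460/530 nm ratio gave %activity and AC50.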

[11] = target: Mitogen-activated protein kinase 10 (Mus musculus) (UniProt Q61831); experiment: JNK3 AlphaScreen Assay (AID 530); settings: JNK3 lysate, c-Jun phosphorylation; series mostly up to 57.1 µM;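 further: kinase came from lysate of stimulated human HepG2 cells; signal reports phosphorylation of biotinylated GST-cJun 1-79 at Ser73 with 10 µM ATP; on the % scale 0 is the no-effect control and ±100 the full control effect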
Procedure, shortened: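 qHTS format: compounds tested as titrations against IL-1beta/TNF-alpha-activated HepG2 lysate JNK3 with biotin-GST-cJun substrate and 10 uM ATP at room temperature. Loss of anti-phospho-cJun AlphaScreen signal indicates inhibition.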

[12] = target: Cytochrome P450 2D6 (Homo sapiens) (UniProt P10635); experiment: qHTS Assay for Inhibitors and Substrates of Cytochrome P450 2D6 (AID 891; active means well fitted inhibition curve with a large enough effect; further: nearly all actives have a fitted effect of over 60% in size; further: potency means the concentration at half of the fitted maximal effect); settings: recombinant CYP2D6, luciferin-ME EGE luminescence; series mostly up to 11.4 µM
Sequence of Cytochrome P450 2D6 (Homo sapiens) (P10635 whole entry, looked up): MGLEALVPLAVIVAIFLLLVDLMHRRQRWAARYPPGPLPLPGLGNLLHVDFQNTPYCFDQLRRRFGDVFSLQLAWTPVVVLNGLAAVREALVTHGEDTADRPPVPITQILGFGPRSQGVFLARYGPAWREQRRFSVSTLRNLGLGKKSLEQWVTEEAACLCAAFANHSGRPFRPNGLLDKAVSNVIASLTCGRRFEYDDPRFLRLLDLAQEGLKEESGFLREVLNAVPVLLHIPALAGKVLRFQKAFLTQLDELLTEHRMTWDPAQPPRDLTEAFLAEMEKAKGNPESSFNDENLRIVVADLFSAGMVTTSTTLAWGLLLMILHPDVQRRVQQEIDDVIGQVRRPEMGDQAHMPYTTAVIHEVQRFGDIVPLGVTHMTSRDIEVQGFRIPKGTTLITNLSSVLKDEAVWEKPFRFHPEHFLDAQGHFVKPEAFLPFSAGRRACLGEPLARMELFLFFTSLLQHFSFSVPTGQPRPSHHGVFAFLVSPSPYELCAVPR
Procedure, shortened: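 Human CYP2D6 (5 nM) with 30 uM Luciferin-ME EGE (at Km) in 100 mM KPO4, compound preincubated 10 min, then NADPH regeneration system for 60 min at room temperature. Luciferin read by luminescence; normalized to 1.43 uM quinidine.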

CC(C)=C[C@H]1[C@@H](C(=O)OCc2cc3c(cc2Cl)OCO3)C1(C)C
Potency [1]: > 11.4 µM | activity change, negative = inhibition [2]: -2.25% | Potency [3]: 0.794 µM (active) | activity, negative = inhibition [4]: 0.513% | Potency [5]: > 46 µM | Potency [6]: > 9.22 µM | outcome [7]: inactive | Potency [8]: 0.316 µM (active) | Potency [9]: 1.58 µM (active)

NC[C@@H](Cc1ccccc1)P(=O)(O)O
Potency [1]: > 11.4 µM | activity change, negative = inhibition [2]: 11.5% | Potency [3]: inactive | activity change, negative = inhibition [10]: 4.85% | activity, negative = inhibition [4]: 2.4% | Potency [5]: > 46 µM | Potency [6]: > 9.22 µM | outcome [7]: inactive

O=P(O)(O)c1ccccc1 (tested in a mixture with another compound)
Potency [1]: > 11.4 µM | activity change, negative = inhibition [2]: 2.76% | Potency [3]: inactive | activity change, negative = inhibition [10]: 5.01% | activity, negative = inhibition [4]: -0.661% | activity change, negative = inhibition [11]: 6.51% [at 11.4 µM] | outcome [7]: inactive

Cn1c(=O)c2[nH]cnc2n(C)c1=O.[CH2-][C@H](Cc1cccc2cc(C(=O)O)c(=O)oc12)OC.[Hg].[OH-]
Potency [1]: 4.43 µM (active) | activity change, negative = inhibition [2]: -5.03% | Potency [3]: inactive | activity change, negative = inhibition [10]: 6.5% | activity, negative = inhibition [4]: 14% | activity change, negative = inhibition [11]: -0.539% [at 11.4 µM] | outcome [7]: inactive

CN1CCN(c2ccc([N+](=O)[O-])c3[nH]o[n+](=O)c23)CC1
Potency [1]: > 11.4 µM | activity change, negative = inhibition [2]: -7.81% | Potency [3]: 0.398 µM (active) | activity, negative = inhibition [4]: 11.3% | Potency [5]: > 46 µM | Potency [6]: > 9.22 µM | activity change, negative = inhibition [11]: -3.28% [at 11.4 µM] | outcome [7]: inactive

COc1cc2cc(c1Cl)N(C)C(=O)C[C@H](OC(=O)C(C)C)[C@]1(C)O[C@@H]1[C@@H](C)[C@H]1C[C@](O)(NC(=O)O1)[C@@H](OC)/C=C\C=C(\C)C2
Potency [1]: > 11.4 µM | activity change, negative = inhibition [2]: 23.1% | Potency [3]: inactive | activity, negative = inhibition [4]: 6.86% | Potency [5]: 0.278 µM (active) | activity change, negative = inhibition [11]: 2.93% [at 11.4 µM] | outcome [7]: inactive | Potency [12]: inactive | Potency [9]: inactive

C[C@H](c1ccccc1)N1CCN([C@@H](C)c2ccccc2)CC1
Potency [1]: > 11.4 µM | activity change, negative = inhibition [2]: -6.57% | activity change, negative = inhibition [3]: -16% [at 2.29 µM] | activity, negative = inhibition [4]: -0.496% | Potency [5]: > 46 µM | Potency [6]: > 9.22 µM | activity change, negative = inhibition [11]: 1.95% [at 11.4 µM] | outcome [7]: inactive | Potency [12]: 0.0631 µM (active)

FC(F)(F)c1nc2ccc(SSc3ccc4nc(C(F)(F)F)[nH]c4c3)cc2[nH]1
Potency [1]: > 11.4 µM | activity change, negative = inhibition [2]: -1.24% | Potency [3]: 0.501 µM (active) | activity, negative = inhibition [4]: -6.22% | Potency [5]: > 46 µM | Potency [6]: > 9.22 µM | activity change, negative = inhibition [11]: 12.4% [at 11.4 µM] | outcome [7]: inactive | Potency [9]: 5.01 µM (active)

CO[C@@H]([CH2][Hg])CN1C(=O)c2ccccc2S1(=O)=O.Cn1c(=O)c2nc[nH]c2n(C)c1=O
Potency [1]: 1.86 µM (active) | activity change, negative = inhibition [2]: 12.7% | activity change, negative = inhibition [3]: -22% [at 2.29 µM] | activity change, negative = inhibition [10]: -3.51% | activity, negative = inhibition [4]: 6.13% | activity change, negative = inhibition [11]: -0.0716% [at 11.4 µM] | outcome [7]: inactive | Potency [12]: inactive

NS(=O)(=O)C[C-]1C=C[CH]([Sb-]([Cl])([Cl])([Cl])([Cl])[Cl])C=C1.c1ccncc1 (stereo not drawn)
Potency [1]: > 11.4 µM | activity change, negative = inhibition [2]: 2.96% | Potency [3]: inactive | activity change, negative = inhibition [10]: 2.26% | activity, negative = inhibition [4]: 19.7% | activity change, negative = inhibition [11]: 4.62% [at 11.4 µM] | outcome [7]: inactive

CC[C@H]1CN2CCc3cc(OC)c(OC)cc3[C@H]2C[C@@H]1C[C@H]1NCCc2c1[nH]c1ccc(O)cc21
Potency [1]: > 11.4 µM | activity change, negative = inhibition [2]: -118% (active) | Potency [3]: inactive | activity change, negative = inhibition [10]: -128% (active) | Potency [5]: > 46 µM | Potency [6]: > 9.22 µM | activity change, negative = inhibition [11]: -2.73% [at 11.4 µM] | outcome [7]: inactive

NC(N)=NCCN=C(N)N
Potency [1]: > 11.4 µM | activity change, negative = inhibition [2]: 1.56% | Potency [3]: inactive | activity change, negative = inhibition [10]: -0.323% | Potency [5]: > 46 µM | Potency [6]: > 9.22 µM | activity change, negative = inhibition [11]: 1.78% [at 11.4 µM] | outcome [7]: inactive

C[C@@]12CC[C@H](O)C[C@@H]1CC[C@@H]1[C@@H]2CC[C@@]2(C)[C@@H](C3=CC(=O)OC3)[C@H](O)C[C@]12O
Potency [1]: > 11.4 µM | activity change, negative = inhibition [2]: 15.5% | Potency [3]: inactive | activity, negative = inhibition [4]: 8.74% | Potency [5]: > 46 µM | Potency [6]: > 9.22 µM | activity change, negative = inhibition [11]: 1.8% [at 11.4 µM] | outcome [7]: inactive | Potency [9]: inactive

c1ccc2c([C@@H]3CCN(CCN4CCOCC4)C3)c[nH]c2c1
Potency [1]: > 11.4 µM | activity change, negative = inhibition [2]: -11.8% | Potency [3]: inactive | activity, negative = inhibition [4]: 0.702% | Potency [5]: > 46 µM | Potency [6]: > 9.22 µM | activity change, negative = inhibition [11]: 3.19% [at 11.4 µM] | outcome [7]: inactive

CCC1=C(C[C@H]2NCCc3cc(OC)c(OC)cc32)C[C@H]2c3ccccc3CCN2C1
Potency [1]: > 11.4 µM | activity change, negative = inhibition [2]: 9.05% | Potency [3]: inactive | activity change, negative = inhibition [10]: -19.1% | activity, negative = inhibition [4]: 8.03% | Potency [5]: > 46 µM | Potency [6]: > 9.22 µM | activity change, negative = inhibition [11]: 5.5% [at 11.4 µM] | Potency [12]: 0.316 µM (active)
